Assay [1] can be described thus: NCI Yeast Anticancer Drug Screen. Data for the rad50 strain (AID 155).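 Note: 0% = growth of vehicle-only cultures of the same strain.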 The following applies: S. cerevisiae rad50 strain growth inhibition, stronger effect = higher value. The method, boiled down:
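Readout: growth inhibition relative to vehicle-treated cultures. Compound exposure was carried out in a genetically defined yeast strain deficient in DNA damage repair.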

Assay [2] is described as follows: NCI Yeast Anticancer Drug Screen. Data for the mec2-1 strain (AID 157). The following applies: S. cerevisiae mec2-1 strain, stronger effect = higher value. The essentials: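 Cells of the genetically defined mec2-1 yeast strain are incubated with test compound. Inhibition of growth is calculated against vehicle-treated controls.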
Assay [3] is described as follows: NCI Yeast Anticancer Drug Screen. Data for the sgs1 mgt1 strain (AID 161).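 Note: 0% = growth of cultures given vehicle only.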 The following applies: S. cerevisiae sgs1 mgt1 strain, stronger effect = higher value. The essentials:
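Test agents were incubated with a DNA-repair-mutant yeast strain. Growth was then read and compared against vehicle-treated controls.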

Assay [4] can be described thus: NCI Yeast Anticancer Drug Screen. Data for the cln2 rad14 strain (AID 165).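 Note: 0% = growth equal to vehicle treated cultures.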 The following applies: S. cerevisiae cln2 rad14 strain, stronger effect = higher value. The method, boiled down: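 The screen exposed genetically defined yeast (cln2 rad14) to test compounds and scored growth inhibition relative to vehicle-treated controls.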
Assay [5] can be described thus: NCI Yeast Anticancer Drug Screen. Data for the bub3 strain (AID 167). The following applies: S. cerevisiae bub3 mutant strain, stronger effect = higher value. The essentials: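 Readout: yeast growth inhibition, expressed relative to vehicle-only wells. The test organism is a mutant strain from a panel with lesions in DNA repair or checkpoint genes.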
Assay [6] in a line: NCI Yeast Anticancer Drug Screen. Data for the mlh1 rad18 strain (AID 175). Particulars: S. cerevisiae mlh1 rad18 strain growth inhibition, stronger effect = higher value. The essentials: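 Compound-treated yeast growth, normalised to vehicle controls. Strain bears defined DNA repair mutations.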
[7] abbreviates: at 5.0 µM (retest, dose inferred, filed as 0.5).
Where [8] appears, read: at 50.0 µM (retest, dose inferred, filed as 5.0).

From PubChem BioAssay (NCI) come the findings set out here.

The panel holds about 79,000 compounds, 15% with a hit somewhere; the sample as a whole holds those more often. A number with no mark means an inactive call. The source made the active and inactive calls. Cut-off read from the data, not from the text of the source: active = growth inhibition above about 70%; inactive = the rest.

`COc1ccc2c(c1)C1(C)CCCC(C)(C(=O)O)C1CC2` (configuration not stated): the growth inhibition was -8% in assay [1] (setting [7]); 99% (active) in assay [1] (setting [8]); 99.5% (active) in assay [1] (at 50.0 µM); -7% in assay [2] (setting [7]); 99% (active) in assay [2] (setting [8]); 99.5% (active) in assay [2] (at 50.0 µM). The growth inhibition was 1% in assay [3] (setting [7]); 99% (active) in assay [3] (setting [8]); 99.6% (active) in assay [3] (at 50.0 µM); -103% in assay [4] (setting [7]); 99% (active) in assay [4] (setting [8]); 96.8% (active) in assay [4] (at 50.0 µM). Moreover, the growth inhibition is -8% in assay [5] (setting [7]); 93% (active) in assay [5] (setting [8]); 99% (active) in assay [5] (at 50.0 µM); 2% in assay [6] (setting [7]); 98% (active) in assay [6] (setting [8]); 99.5% (active) in assay [6] (at 50.0 µM).
With `CNC(=O)OCc1c(COC(=O)NC)c(-c2ccc(Cl)c(Cl)c2)n2c1Cc1ccccc1C2`, the growth inhibition in assay [1] (setting [7]) is -18%; in assay [1] (setting [8]) it was 97% (active); in assay [1] (at 50.0 µM), 88.7% (active); in assay [2] (setting [7]), -21%; in assay [2] (setting [8]), 98% (active); in assay [2] (at 50.0 µM), 92.2% (active). The growth inhibition in assay [3] (setting [7]) is -6%; in assay [3] (setting [8]) it was 85% (active); in assay [3] (at 50.0 µM) it was 88.8% (active); in assay [4] (setting [7]), 8%; in assay [4] (setting [8]), 63%; in assay [4] (at 50.0 µM) it was 90.8% (active). The growth inhibition is -23% in assay [5] (setting [7]); 97% (active) in assay [5] (setting [8]); 88.1% (active) in assay [5] (at 50.0 µM); -11% in assay [6] (setting [7]); 97% (active) in assay [6] (setting [8]); 87% (active) in assay [6] (at 50.0 µM).
As for `O=C(O)Cc1c[nH]c2ccccc12`, the growth inhibition in assay [1] (setting [7]) was 46%; in assay [1] (setting [8]), -3%; in assay [1] (at 50.0 µM), 51%; in assay [2] (setting [7]) it was 31%; in assay [2] (setting [8]), 7%; in assay [2] (at 50.0 µM), 64%. Moreover, the growth inhibition in assay [3] (setting [7]) was 42%; in assay [3] (setting [8]), -2%; in assay [3] (at 50.0 µM), 94% (active); in assay [4] (setting [7]), 9%; in assay [4] (setting [8]), -12%; in assay [4] (at 50.0 µM), 49%. For the same molecule, the growth inhibition in assay [5] (setting [7]) was 85% (active); in assay [5] (setting [8]), -8%; in assay [5] (at 50.0 µM), 92.5% (active); in assay [6] (setting [7]) it was 84% (active); in assay [6] (setting [8]) it was -2%; in assay [6] (at 50.0 µM), 91.2% (active).
Consider `O=C(Nc1ccc(Cl)cc1)NS(=O)(=O)c1c(-c2ccccc2)oc2ccccc2c1=O`, for which the growth inhibition was 14% in assay [1] (setting [7]); 99% (active) in assay [1] (setting [8]); 92.3% (active) in assay [1] (at 50.0 µM); 6% in assay [2] (setting [7]); 98% (active) in assay [2] (setting [8]); 96.3% (active) in assay [2] (at 50.0 µM). In addition, the growth inhibition in assay [3] (setting [7]) was 7%; in assay [3] (setting [8]), 99% (active); in assay [3] (at 50.0 µM) it was 95.5% (active); in assay [4] (setting [7]) it was 15%; in assay [4] (setting [8]), 98% (active); in assay [4] (at 50.0 µM), 93.3% (active). Further, the growth inhibition in assay [5] (setting [7]) was 0%; in assay [5] (setting [8]), 97% (active); in assay [5] (at 50.0 µM), 95.3% (active); in assay [6] (setting [7]), 15%; in assay [6] (setting [8]) it was 98% (active); in assay [6] (at 50.0 µM), 95.3% (active).
As for `CC1=C(C(=O)NCc2ccccc2)C(c2ccccc2[N+](=O)[O-])C(C(=O)NCc2ccccc2)=C(C)N1`, the growth inhibition in assay [1] (setting [7]) is 16%; in assay [1] (setting [8]) it was 16%; in assay [1] (at 50.0 µM), 71% (active); in assay [2] (setting [7]), 9%; in assay [2] (setting [8]) it was 9%; in assay [2] (at 50.0 µM), 84.2% (active). For the same molecule, the growth inhibition in assay [3] (setting [7]) was -2%; in assay [3] (setting [8]) it was -2%; in assay [3] (at 50.0 µM), 81.4% (active); in assay [4] (setting [7]), -4%; in assay [4] (setting [8]) it was -4%; in assay [4] (at 50.0 µM) it was 62.9%. The growth inhibition in assay [5] (setting [7]) was 15%; in assay [5] (setting [8]) it was 15%; in assay [5] (at 50.0 µM), 81.1% (active); in assay [6] (setting [7]), 4%; in assay [6] (setting [8]) it was 4%; in assay [6] (at 50.0 µM) it was 77.6% (active).
Regarding `CC1(c2ccc(O)cc2)CC(C)(c2ccc(O)cc2)C1` (configuration not stated), the growth inhibition in assay [1] (setting [7]) was 81% (active); in assay [1] (setting [8]), 93% (active); in assay [1] (at 50.0 µM), 94.8% (active); in assay [2] (setting [7]), 32%; in assay [2] (setting [8]) it was 82% (active); in assay [2] (at 50.0 µM), 93.2% (active). Further, the growth inhibition in assay [3] (setting [7]) was 67%; in assay [3] (setting [8]), 91% (active); in assay [3] (at 50.0 µM), 91.9% (active); in assay [4] (setting [7]) it was 41%; in assay [4] (setting [8]), 87% (active); in assay [4] (at 50.0 µM), 94.2% (active). For the same molecule, the growth inhibition in assay [5] (setting [7]) was 87% (active); in assay [5] (setting [8]), 91% (active); in assay [5] (at 50.0 µM) it was 95.2% (active); in assay [6] (setting [7]), 86% (active); in assay [6] (setting [8]), 89% (active); in assay [6] (at 50.0 µM), 92.8% (active).
On to `Cc1ccc(SCc2nc3ccccc3c(C)[n+]2[O-])cc1`, for which the growth inhibition in assay [1] (setting [7]) is 2%; in assay [1] (setting [8]), 86% (active); in assay [1] (at 50.0 µM), 32.6%; in assay [2] (setting [7]) it was 4%; in assay [2] (setting [8]), 86% (active); in assay [2] (at 50.0 µM) it was 45.6%. Moreover, the growth inhibition in assay [3] (setting [7]) is -7%; in assay [3] (setting [8]), 87% (active); in assay [3] (at 50.0 µM), 55%; in assay [4] (setting [7]) it was 0%; in assay [4] (setting [8]), 53%; in assay [4] (at 50.0 µM), 38%. For the same molecule, the growth inhibition in assay [5] (setting [7]) is -4%; in assay [5] (setting [8]) it was 76% (active); in assay [5] (at 50.0 µM), 55.9%; in assay [6] (setting [7]) it was -7%; in assay [6] (setting [8]) it was 91% (active); in assay [6] (at 50.0 µM), 56.7%.
For the molecule `COc1cccc(/C=N/NC(=O)c2c(-c3ccccc3)noc2C)c1O`, the growth inhibition is 47% in assay [1] (setting [7]); 70% (active) in assay [1] (setting [8]); 85% (active) in assay [1] (at 50.0 µM); 26% in assay [2] (setting [7]); 86% (active) in assay [2] (setting [8]); 84.1% (active) in assay [2] (at 50.0 µM). The growth inhibition in assay [3] (setting [7]) is 45%; in assay [3] (setting [8]), 82% (active); in assay [3] (at 50.0 µM), 89.2% (active); in assay [4] (setting [7]), 25%; in assay [4] (setting [8]), 51%; in assay [4] (at 50.0 µM), 83.3% (active). Further, the growth inhibition in assay [5] (setting [7]) is 42%; in assay [5] (setting [8]) it was 85% (active); in assay [5] (at 50.0 µM), 85.5% (active); in assay [6] (setting [7]) it was 58%; in assay [6] (setting [8]), 87% (active); in assay [6] (at 50.0 µM), 81.8% (active).
As to `COc1cc2c(cc1OC)[C@H]1C(=O)c3cc4c(cc3[C@H]1N(C)C2=O)OCO4`, the growth inhibition is -1% in assay [1] (setting [7]); 0% in assay [1] (setting [8]); 10.3% in assay [1] (at 50.0 µM); 1% in assay [2] (setting [7]); -2% in assay [2] (setting [8]); 11.9% in assay [2] (at 50.0 µM). The growth inhibition in assay [3] (setting [7]) was -8%; in assay [3] (setting [8]) it was -4%; in assay [3] (at 50.0 µM), -2.35%; in assay [4] (setting [7]), -6%; in assay [4] (setting [8]), -1%; in assay [4] (at 50.0 µM), 50.4%. In addition, the growth inhibition in assay [5] (setting [7]) was -7%; in assay [5] (setting [8]), 1%; in assay [5] (at 50.0 µM), 27.7%; in assay [6] (setting [7]), 0%; in assay [6] (setting [8]) it was -32%; in assay [6] (at 50.0 µM), 39.8%.
